From PubChem BioAssay
FMDV inh = blocks foot and mouth disease virus; 410,000 compounds, 1.2% hits; FMDV antiviral cell-based qHTS; Potency, µM (doses to about 57.9 µM), inactives show at the top dose activity change, negative = inhibition, usual class: inhibitors; calls by dose curve; tested in HEK293T cells; also: read-out not given here; potency is read from the fitted curve at half-maximal effect; % is scaled to controls: 0 for no effect and ±100 for the full control effect; nearly all actives have a fitted effect of over 45% in size
Shiga inhibitor = inhibitors of Shiga toxin in Vero cells. AID 2315. inhibition, % at 38.7 µM. 290,000 compounds, 9.2% hits. Vero cells, Shiga toxin protein synthesis inhibition reporter; in the data active = inhibition mostly above about 28%, no sharp cut-off; inactive = mostly below about 43%; also: 0% is about no effect
Marburg entry inh = blocks Marburg virus binding to or entry into cells; AID 540276; Marburg virus pseudotyped entry inhibition, cell reporter; 300,000 compounds, 1.8% hits; Potency, µM (doses to about 37.8 µM), inactives show top-dose activity change, negative = inhibition, hits mostly inhibitors; calls by dose curve; tested in HEK293 cells; also: potency is read from the fitted curve at half-maximal effect; % is scaled to controls: 0 for no effect and ±100 for the full control effect
CHX counter = counter-screen hit for Shiga toxin inhibitors, cycloheximide | cell reporter, cycloheximide protein synthesis inhibition counterscreen | 300,000 compounds, 12% hits | max response, % | AID 2314; in the data active = max response mostly above about 13%, no sharp cut-off; inactive = mostly below about 14%; also: read at 38.3 µM for the half of the compounds with a filed dose; 0% is about no effect
Lassa entry inh = Lassa virus entry inhibition. Lassa virus pseudotype entry inhibition, cell reporter. Potency, µM (titrated, usually from 37.9 µM), for the others: at the top dose activity change, negative = inhibition, usual class: inhibitors. 300,000 compounds, 1.2% hits. AID 540256; calls by dose curve; tested in HEK293 cells; also: potency is read from the fitted curve at half-maximal effect; % is scaled to controls: 0 for no effect and ±100 for the full control effect; nearly all actives have a fitted effect of over 50% in size
HCV inh = blocks hepatitis C virus | Huh7.5.1 HCVcc-Cre infection, luciferase reporter, 44 h | Potency, µM (series often up to 41.8 µM), for the others: at the highest dose activity change, negative = inhibition, most hits filed as inhibitors | 340,000 compounds, 3.4% hits | AID 651820; active = well fitted inhibition curve with a large enough effect; inconclusive = small, poorly fitted or top-dose-only effect, or another doubt; inactive = no such curve, though single readings can be large or run the other way; also: potency is read from the fitted curve at half-maximal effect; % is scaled to controls: 0 for no effect and ±100 for the full control effect
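After 44 h co-culture of compound, cells and HCVcc-Cre (~0.5 moi), substrate is added for 15 min at room temperature and luciferase measured over 15 sec. Cells were seeded at 1,000/well and pre-cultured 4 h.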
* marks the source's active call; other numbers are inactive results; ? = inconclusive; / = no result shown; + = active, no number; [ ] = remark or other dose. A selection: hits, their analogues and other compounds. The true share with any hit is near 13%.

SMILES	FMDV inh	Shiga inhibitor	Marburg entry inh	CHX counter	Lassa entry inh	HCV inh
O=C(COc1cccc(Br)c1)N/N=C/c1ccc2c(c1)OCCO2	33%	/	/	/	/	/
COC(=O)c1cn(CC(=O)NC2CCCCCC2)c2ccccc12	-28%	10	18%	-3	26%	4%
O=C(COc1ccccc1O)Nc1ccccc1Cl	0%	93*	-19%[46.1 µM]	71*	0%	1%
CCCCNc1cc(Cl)nc(N)n1	-5%	-2	-14%[46.1 µM]	-1	8%	-3%
c1cncc(-c2noc(-c3cccc4ccccc34)n2)c1	54%	89*	?	45*	1%	?
Cc1nn(C)c(C)c1/C=C/C(=O)c1ccccc1	20%	36*	?	27*	10%	?
CCN(CC)CCCNC(=O)c1nn2c(C(F)(F)F)cc(-c3ccccc3)nc2c1Cl	-16%	-28	/	-4	/	4µM*
COC(=O)c1ccc2nc(-c3ccc4c(c3)OCO4)cn2c1	0%	69*	?	40*	2µM*	1%
COc1cc(CN2CCC(C(=O)NC(c3ccc(F)cc3)c3ccc4ccccc4n3)CC2)cc(OC)c1 (stereo not given)	35µM*	/	/	/	/	/
O=C1c2cccc(NCCNCCO)c2C(=O)c2cccc(NCCNCCO)c21	0%	/	5µM*	/	?	?
O=C1CCC/C(=N/NC(=O)c2sc3ccccc3c2Cl)C1	39%	22	/	18*	/	-4%
CCOC(=O)c1c(-c2ccc(OC)cc2)oc2ccc(OCC(N)=O)cc12	-14%	-4	-19%[46.1 µM]	1	-22%[46.1 µM]	2.2µM*
CC1Oc2ccccc2N(CC(=O)c2ccc(F)cc2)C1=O (stereo not given)	-12%	18	15%[46.1 µM]	23	15%	-11%
C/C(=N\NC(=O)c1cc(-c2ccc(C)s2)nc2ccccc12)c1cccnc1	15%	22	-15%[46.1 µM]	22*	-28%[46.1 µM]	?
CC(C)(C)NC(=O)CSc1nc(Cc2ccccc2)nc2ccccc12	-1%	-1	/	-5	/	13µM*
COc1ccc(Nc2nc(-c3cccc([N+](=O)[O-])c3)nc3ccccc23)c(OC)c1	-28%	-9	?	-9	-27%	-11%
CCC(C)NC(=O)Nc1ccc2c(c1)N(C)C(=O)c1ccccc1S2 (stereo not given)	14%	-7	-20%	-3	-18%	-16%
CC(CC(=O)NCc1ccccc1)C1CCCO1 (stereo not given)	47%	26*	12%	17*	-7%	13%
CCOC(=O)c1csc(NC(=O)C2=COCCO2)n1	34%	63*	/	41*	/	3%
Cc1cc(NC(=O)CSc2nnc(C)n2C)no1	0%	-5	12%[46.1 µM]	-4	19%[46.1 µM]	21%
C[n+]1nc(Nc2cccc3ccccc23)sc1-c1ccc(C(=O)O)cc1	/	35*	/	18*	/	/
COc1ccccc1Nc1nc(N)nc(CSc2nc(C)cc(C)n2)n1	-14%	-20	-2%	6	0%	?
O=C(NN1CCCCC1)c1cccc(COc2ccc(Cl)cc2)c1	9%	90*	?	76*	?	?
CCCCC(=O)N=c1sc2c(OC)ccc(OC)c2n1C	-7%	2	/	-1	/	-2%
Cc1cc(NC(=O)Cn2nc(C(F)(F)F)c3c2CCC3)n(-c2ccccc2)n1	?	-17	?	0	0%	-19%
SMILES	FMDV inh	Shiga inhibitor	Marburg entry inh	CHX counter	Lassa entry inh	HCV inh
O=C(N/N=C/C1CC=CCC1)c1ccc(O)cc1O (stereo not given)	-2%	34	1%	71*	-1%	7%
CCC1C/C(=C\c2cc(OC)c(OC)cc2OC)C(=O)/C(=C/c2cc(OC)c(OC)cc2OC)C1 (stereo not given)	?	-4	/	3	/	7.1µM*
CS(=O)(=O)Nc1ccc(C2=NN(C(=O)c3ccco3)C(c3ccco3)C2)cc1 (stereo not given)	-11%	-15	-9%	2	?	-12%
CN(CC(=O)Nc1c(Cl)cccc1Cl)C(=O)CNC(=O)c1ccc2ccccc2c1	-24%	/	0%	/	-29%	5%[8.37 µM]
Cc1ccc(S(=O)(=O)NC(=O)Nc2ccc(C)cc2C)cc1	-15%	-14	/	7	/	9%
Cc1ccc(SCC(=O)c2cc(C)c(O)c(C)c2)cc1	28%	50*	/	17*	/	-25%
Cc1cccc(-n2cnc(C(=O)NNC(=S)Nc3ccc(Cl)cc3)c2)n1	-1%	-4	11µM*	6	?	-1%
O=C1CCCc2c1cc(C(=O)Nc1ccc(Cl)cn1)c(=O)n2-c1ccccc1	3%	1	-1%[46.1 µM]	12	-6%	-14%
